According to the supplement of paper PMC10849652:
Targets with a hit are over-represented here; the source holds about 7,900 in all. About 0.6% of all pairs of compound and target were hits.

How the values were obtained:
Test in all cases: log2 fold change, soluble protein after heating vs DMSO (PISA); higher = thermal stabilisation; K562 cells, 10 uM, 30 min; active = over 0.2 and 3.5 SD of the protein, either way, in both replicates (recomputed)
[1] = compound: CS(=O)(=O)c1ccc(-c2cnc(N)c(C(=O)Nc3ccccc3)n2)cc1
Procedure, shortened: (§1)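 K562 cells at 2×10^6 cells/mL were exposed to 10 μM compound for 30 min, then aliquots were heated for 3 min across 48°C-58°C, pooled, and extracted in PBS containing 0.5% NP-40 at 4°C. The supernatant after 21,000xg for 90 min was taken as soluble protein and measured by TMTpro 16plex LC-MS/MS with channel sums equalised. Thermal stability is reported relative to control samples, with values from duplicates. Fold changes are given on a log2 scale.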

crizotinib = compound: C[C@@H](Oc1cc(-c2cnn(C3CCNCC3)c2)cnc1N)c1c(Cl)ccc(F)c1Cl [crizotinib]
Procedure, shortened: as §1

[2] = compound: C[C@@H]1COCCN1C2=NC(=NC(=C2)C3(CC3)S(=O)(=O)C)C4=C5C=CNC5=CC=C4
Procedure, shortened: as §1

[3] = compound: C[C@H](C1=CC=C(C=C1)C(=O)NC2=C3C=CNC3=NC=C2)N
Procedure, shortened: as §1

duvelisib = compound: C[C@H](Nc1ncnc2nc[nH]c12)c1cc2cccc(Cl)c2c(=O)n1-c1ccccc1 [duvelisib]
Procedure, shortened: as §1

gandotinib = compound: Cc1cc(Nc2cc(CN3CCOCC3)c3nc(C)c(Cc4ccc(Cl)cc4F)n3n2)n[nH]1 [gandotinib]
Procedure, shortened: as §1

tozasertib = compound: Cc1cc(Nc2cc(N3CCN(C)CC3)nc(Sc3ccc(NC(=O)C4CC4)cc3)n2)n[nH]1 [tozasertib]
Procedure, shortened: as §1

[4] = compound: Cc1cc(SCc2sc(-c3ccc(C(F)(F)F)cc3)nc2C)ccc1OCC(=O)O
Procedure, shortened: as §1

doramapimod = compound: Cc1ccc(-n2nc(C(C)(C)C)cc2NC(=O)Nc2ccc(OCCN3CCOCC3)c3ccccc23)cc1 [doramapimod]
Procedure, shortened: as §1

ispinesib = compound: Cc1ccc(C(=O)N(CCCN)[C@@H](c2nc3cc(Cl)ccc3c(=O)n2Cc2ccccc2)C(C)C)cc1 [ispinesib]
Procedure, shortened: as §1

Measured: log2 fold change

MAP4 (UniProt P27816)
UniProt P27816, sequence (P27816 whole entry, looked up): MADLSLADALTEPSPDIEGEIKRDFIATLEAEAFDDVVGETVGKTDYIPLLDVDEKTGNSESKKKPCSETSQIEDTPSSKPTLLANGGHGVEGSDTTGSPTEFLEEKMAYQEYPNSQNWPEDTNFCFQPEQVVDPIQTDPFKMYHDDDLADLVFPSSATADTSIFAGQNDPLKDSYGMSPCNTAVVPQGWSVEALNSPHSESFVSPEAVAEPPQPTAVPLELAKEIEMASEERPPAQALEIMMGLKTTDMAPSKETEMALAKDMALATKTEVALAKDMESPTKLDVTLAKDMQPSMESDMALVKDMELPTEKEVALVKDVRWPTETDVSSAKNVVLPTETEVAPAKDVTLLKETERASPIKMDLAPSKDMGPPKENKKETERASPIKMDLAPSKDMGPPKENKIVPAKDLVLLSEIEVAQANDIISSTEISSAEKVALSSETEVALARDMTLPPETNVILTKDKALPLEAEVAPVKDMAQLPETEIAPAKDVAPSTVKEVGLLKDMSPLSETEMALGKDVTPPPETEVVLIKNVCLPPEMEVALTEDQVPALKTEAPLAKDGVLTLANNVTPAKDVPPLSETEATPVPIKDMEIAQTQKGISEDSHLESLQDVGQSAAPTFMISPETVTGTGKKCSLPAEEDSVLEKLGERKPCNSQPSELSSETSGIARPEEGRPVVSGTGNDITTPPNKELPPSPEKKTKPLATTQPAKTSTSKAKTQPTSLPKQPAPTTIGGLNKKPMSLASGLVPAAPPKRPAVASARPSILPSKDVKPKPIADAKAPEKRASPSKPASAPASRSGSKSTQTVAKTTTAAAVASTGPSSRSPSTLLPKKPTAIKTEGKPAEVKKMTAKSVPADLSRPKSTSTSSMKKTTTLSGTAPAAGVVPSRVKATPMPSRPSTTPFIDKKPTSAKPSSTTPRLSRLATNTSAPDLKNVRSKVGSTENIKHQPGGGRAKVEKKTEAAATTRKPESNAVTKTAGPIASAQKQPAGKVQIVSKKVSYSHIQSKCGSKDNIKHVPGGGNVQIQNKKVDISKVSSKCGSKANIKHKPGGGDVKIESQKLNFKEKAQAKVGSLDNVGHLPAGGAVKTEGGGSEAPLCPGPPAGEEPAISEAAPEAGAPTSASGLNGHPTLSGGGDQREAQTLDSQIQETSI
inactive: [1] -0.004 | crizotinib 0.012 | [2] -0.025 | [3] -0.035 | duvelisib -0.03 | gandotinib 0.006 | tozasertib -0.023 | [4] -0.051 | doramapimod 0.008 | ispinesib -0.014

MDN1 (UniProt Q9NU22)
inactive: [1] -0.072 | crizotinib -0.135 | [2] 0.094 | [3] 0.002 | duvelisib 0.024 | gandotinib -0.156 | tozasertib -0.052 | [4] 0.063 | doramapimod -0.005 | ispinesib -0.117

MEPCE (UniProt Q7L2J0)
UniProt Q7L2J0, sequence (Q7L2J0 whole entry, looked up): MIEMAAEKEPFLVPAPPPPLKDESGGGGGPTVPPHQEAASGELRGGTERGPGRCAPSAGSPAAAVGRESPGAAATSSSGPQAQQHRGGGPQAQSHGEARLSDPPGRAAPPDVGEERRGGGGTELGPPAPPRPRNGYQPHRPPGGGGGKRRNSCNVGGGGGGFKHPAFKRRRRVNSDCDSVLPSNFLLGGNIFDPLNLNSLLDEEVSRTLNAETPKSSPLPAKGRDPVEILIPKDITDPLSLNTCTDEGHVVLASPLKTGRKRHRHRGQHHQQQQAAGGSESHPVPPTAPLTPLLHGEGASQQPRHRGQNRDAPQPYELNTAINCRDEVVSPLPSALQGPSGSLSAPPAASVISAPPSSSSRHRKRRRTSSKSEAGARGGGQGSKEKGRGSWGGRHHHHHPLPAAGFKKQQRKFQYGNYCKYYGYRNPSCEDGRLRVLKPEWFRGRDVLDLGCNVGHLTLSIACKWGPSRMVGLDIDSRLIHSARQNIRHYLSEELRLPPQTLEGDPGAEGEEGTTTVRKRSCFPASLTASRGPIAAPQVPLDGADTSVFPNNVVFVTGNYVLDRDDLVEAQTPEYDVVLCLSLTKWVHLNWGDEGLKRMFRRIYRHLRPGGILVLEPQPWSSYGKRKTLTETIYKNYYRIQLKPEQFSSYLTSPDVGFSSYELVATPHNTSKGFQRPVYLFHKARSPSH
inactive: [1] -0.006 | crizotinib 0.111 | [2] 0.03 | [3] -0.005 | duvelisib -0.005 | gandotinib -0.051 | tozasertib 0.094 | [4] 0.04 | doramapimod -0.22 | ispinesib -0.065

MAPK8 isoform 3 (UniProt P45983)
inactive: [1] 0.003 | crizotinib -0.08 | [2] 0.092 | [3] -0.096 | duvelisib 0.018 | gandotinib 0.254 | tozasertib -0.127 | [4] 0.096 | doramapimod -0.019 | ispinesib -0.008

MAPK9 (UniProt P45984)
UniProt P45984, sequence (P45984 whole entry, looked up): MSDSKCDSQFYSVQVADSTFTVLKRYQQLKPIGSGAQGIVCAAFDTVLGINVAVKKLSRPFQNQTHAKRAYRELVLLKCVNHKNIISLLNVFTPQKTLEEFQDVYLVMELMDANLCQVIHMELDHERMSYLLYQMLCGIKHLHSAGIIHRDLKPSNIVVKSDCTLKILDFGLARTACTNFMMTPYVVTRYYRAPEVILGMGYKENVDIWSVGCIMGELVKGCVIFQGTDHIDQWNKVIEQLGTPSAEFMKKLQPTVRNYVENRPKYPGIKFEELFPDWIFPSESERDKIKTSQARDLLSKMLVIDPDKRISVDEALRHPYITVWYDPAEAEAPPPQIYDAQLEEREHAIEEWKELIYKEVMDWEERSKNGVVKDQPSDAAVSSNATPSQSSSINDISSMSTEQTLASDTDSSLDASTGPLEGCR
inactive: [1] 0.006 | crizotinib -0.042 | [2] 0.054 | [3] -0.068 | duvelisib 0.023 | gandotinib -0.018 | tozasertib -0.013 | [4] -0.041 | doramapimod 0.145 | ispinesib 0.01

MARCKS (UniProt P29966)
inactive: [1] 0.022 | crizotinib 0.198 | [2] -0.042 | [3] -0.191 | duvelisib 0.006 | gandotinib 0.234 | tozasertib -0.068 | [4] 0.025 | doramapimod 0 | ispinesib -0.031

MIER1 isoform 12 (UniProt Q8N108)
inactive: [1] 0.009 | crizotinib -0.027 | [2] 0.035 | [3] -0.034 | duvelisib -0.012 | gandotinib -0.004 | tozasertib -0.021 | [4] 0.035 | doramapimod 0.026 | ispinesib -0.029

LAMP2 (UniProt P13473)
inactive: [1] 0.055 | crizotinib 0.043 | [2] 0.006 | [3] -0.051 | duvelisib 0.072 | gandotinib -0.104 | tozasertib 0.015 | [4] -0.062 | doramapimod -0.039 | ispinesib -0.001

KIF21A isoform 4 (UniProt Q7Z4S6)
inactive: [1] 0.092 | crizotinib -0.039 | [2] 0.027 | [3] 0.207 | duvelisib 0.055 | gandotinib -0.001 | tozasertib 0.021 | [4] 0.044 | doramapimod 0.047 | ispinesib -0.153

LIMA1 isoform 4 (UniProt Q9UHB6)
UniProt Q9UHB6, sequence (Q9UHB6 whole entry, looked up): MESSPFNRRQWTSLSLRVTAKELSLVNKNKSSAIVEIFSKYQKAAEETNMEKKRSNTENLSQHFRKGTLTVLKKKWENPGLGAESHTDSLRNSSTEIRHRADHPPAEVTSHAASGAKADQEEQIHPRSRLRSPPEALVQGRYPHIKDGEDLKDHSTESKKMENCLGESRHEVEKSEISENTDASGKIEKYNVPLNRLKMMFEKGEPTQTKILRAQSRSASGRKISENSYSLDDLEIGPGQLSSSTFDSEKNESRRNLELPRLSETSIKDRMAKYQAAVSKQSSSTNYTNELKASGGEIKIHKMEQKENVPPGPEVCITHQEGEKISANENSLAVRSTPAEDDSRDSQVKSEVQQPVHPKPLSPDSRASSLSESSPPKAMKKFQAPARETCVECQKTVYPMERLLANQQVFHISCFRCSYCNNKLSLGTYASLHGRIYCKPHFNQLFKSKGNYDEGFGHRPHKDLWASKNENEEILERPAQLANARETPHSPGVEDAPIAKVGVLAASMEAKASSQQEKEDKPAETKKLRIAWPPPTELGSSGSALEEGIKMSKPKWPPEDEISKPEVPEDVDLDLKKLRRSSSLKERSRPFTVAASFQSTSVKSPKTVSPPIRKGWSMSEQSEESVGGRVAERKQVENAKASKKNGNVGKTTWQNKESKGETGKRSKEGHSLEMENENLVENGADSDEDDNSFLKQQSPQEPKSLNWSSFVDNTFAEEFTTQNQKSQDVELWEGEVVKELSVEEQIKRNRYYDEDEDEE
inactive: [1] -0.076 | crizotinib 0.001 | [2] -0.04 | [3] -0.057 | duvelisib 0.003 | gandotinib 0.019 | tozasertib 0.027 | [4] -0.036 | doramapimod -0.023 | ispinesib 0.185

LTV1 (UniProt Q96GA3)
inactive: [1] 0.006 | crizotinib -0.143 | [2] -0.189 | [3] 0.294 | duvelisib -0.087 | gandotinib 0.199 | tozasertib 0.035 | [4] 0.009 | doramapimod 0.128 | ispinesib -0.271

KPNA6 (UniProt O60684)
inactive: [1] -0.01 | crizotinib -0.11 | [2] -0.011 | [3] 0.138 | duvelisib 0 | gandotinib -0.028 | tozasertib 0.046 | [4] 0.07 | doramapimod 0.046 | ispinesib -0.202

LDAH isoform 2 (UniProt Q9H6V9)
UniProt Q9H6V9, sequence (Q9H6V9 whole entry, looked up): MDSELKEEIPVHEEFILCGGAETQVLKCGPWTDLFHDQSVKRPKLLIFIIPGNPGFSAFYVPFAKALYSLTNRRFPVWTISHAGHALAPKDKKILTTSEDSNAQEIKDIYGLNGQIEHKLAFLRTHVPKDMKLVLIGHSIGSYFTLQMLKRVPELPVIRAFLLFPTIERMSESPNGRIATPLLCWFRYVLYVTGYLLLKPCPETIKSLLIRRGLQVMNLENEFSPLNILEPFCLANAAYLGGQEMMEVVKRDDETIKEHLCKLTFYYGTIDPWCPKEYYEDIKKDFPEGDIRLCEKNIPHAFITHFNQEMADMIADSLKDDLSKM
active: crizotinib -0.308 | ispinesib -0.438
inactive: [1] 0.052 | [2] 0.064 | [3] -0.035 | duvelisib 0.001 | gandotinib -0.001 | tozasertib -0.047 | [4] 0.204 | doramapimod 0.019

MAP1LC3B2 (UniProt A6NCE7)
inactive: [1] 0.035 | crizotinib -0.047 | [2] 0.054 | [3] -0.144 | duvelisib 0.061 | gandotinib -0.012 | tozasertib 0.114 | [4] 0.011 | doramapimod 0.003 | ispinesib 0.02

KPNA4 (UniProt O00629)
inactive: [1] 0.004 | crizotinib -0.003 | [2] 0.024 | [3] -0.073 | duvelisib 0.03 | gandotinib -0.032 | tozasertib -0.014 | [4] 0.014 | doramapimod -0.046 | ispinesib 0.037

KIF3A (UniProt Q9Y496)
inactive: [1] 0.049 | crizotinib -0.239 | [2] -0.01 | [3] 0.143 | duvelisib 0.048 | gandotinib -0.024 | tozasertib 0.009 | [4] -0.029 | doramapimod 0.003 | ispinesib 0.044

MAPRE3 (UniProt Q9UPY8)
UniProt Q9UPY8, sequence (Q9UPY8 whole entry, looked up): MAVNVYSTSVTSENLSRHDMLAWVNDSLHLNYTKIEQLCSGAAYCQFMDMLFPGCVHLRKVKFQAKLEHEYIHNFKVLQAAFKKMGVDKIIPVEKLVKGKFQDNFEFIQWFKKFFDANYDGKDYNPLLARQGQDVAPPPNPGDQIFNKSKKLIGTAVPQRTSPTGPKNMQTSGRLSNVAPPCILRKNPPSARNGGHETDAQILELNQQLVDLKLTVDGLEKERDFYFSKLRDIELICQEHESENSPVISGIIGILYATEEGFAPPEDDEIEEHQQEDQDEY
inactive: [1] -0.011 | crizotinib 0.004 | [2] 0.092 | [3] -0.085 | duvelisib 0.02 | gandotinib -0.098 | tozasertib 0.037 | [4] 0.006 | doramapimod -0.042 | ispinesib 0.02

ITGA2B (UniProt P08514)
UniProt P08514, sequence (P08514 whole entry, looked up): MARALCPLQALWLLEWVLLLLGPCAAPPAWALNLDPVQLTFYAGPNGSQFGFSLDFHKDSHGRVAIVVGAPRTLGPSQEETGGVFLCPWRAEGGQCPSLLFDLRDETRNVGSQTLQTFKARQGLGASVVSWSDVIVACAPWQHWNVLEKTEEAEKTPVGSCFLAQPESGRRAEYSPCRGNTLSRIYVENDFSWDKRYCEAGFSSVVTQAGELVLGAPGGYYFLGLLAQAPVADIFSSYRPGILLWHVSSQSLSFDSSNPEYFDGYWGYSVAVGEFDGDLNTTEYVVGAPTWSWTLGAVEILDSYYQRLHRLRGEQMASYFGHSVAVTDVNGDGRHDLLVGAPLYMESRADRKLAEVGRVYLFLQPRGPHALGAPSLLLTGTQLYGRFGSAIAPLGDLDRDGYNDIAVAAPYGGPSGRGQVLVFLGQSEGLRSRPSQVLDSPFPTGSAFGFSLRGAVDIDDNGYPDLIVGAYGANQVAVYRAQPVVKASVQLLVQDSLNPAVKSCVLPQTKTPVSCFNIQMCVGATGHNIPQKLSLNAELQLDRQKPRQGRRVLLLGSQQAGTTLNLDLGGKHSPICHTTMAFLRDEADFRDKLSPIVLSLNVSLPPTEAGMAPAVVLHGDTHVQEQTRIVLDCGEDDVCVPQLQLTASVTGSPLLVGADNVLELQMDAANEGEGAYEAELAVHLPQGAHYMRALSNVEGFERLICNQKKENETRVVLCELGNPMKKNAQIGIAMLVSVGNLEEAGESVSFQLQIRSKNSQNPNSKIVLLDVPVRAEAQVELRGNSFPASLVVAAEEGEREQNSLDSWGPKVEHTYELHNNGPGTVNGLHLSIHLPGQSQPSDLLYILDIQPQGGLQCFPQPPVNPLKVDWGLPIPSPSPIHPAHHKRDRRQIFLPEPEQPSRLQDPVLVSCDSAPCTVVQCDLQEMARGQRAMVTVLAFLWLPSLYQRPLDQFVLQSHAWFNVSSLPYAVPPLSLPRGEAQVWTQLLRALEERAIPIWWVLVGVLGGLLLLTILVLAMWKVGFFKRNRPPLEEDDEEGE
inactive: [1] -0.076 | crizotinib -0.068 | [2] -0.077 | [3] 0.045 | duvelisib -0.11 | gandotinib 0.283 | tozasertib 0.15 | [4] 0 | doramapimod 0.031 | ispinesib -0.088

MAPKAPK5 (UniProt Q8IW41)
inactive: [1] 0.012 | crizotinib -0.046 | [2] 0.027 | [3] 0.069 | duvelisib 0.056 | gandotinib 0.297 | tozasertib -0.042 | [4] -0.013 | doramapimod 0.141 | ispinesib -0.017

KEAP1 (UniProt Q14145)
inactive: [1] 0.011 | crizotinib -0.077 | [2] -0.095 | [3] 0.111 | duvelisib 0.008 | gandotinib -0.176 | tozasertib 0.077 | [4] 0.049 | doramapimod 0.089 | ispinesib -0.102

MAGEC2 (UniProt Q9UBF1)
inactive: [1] 0.008 | crizotinib 0.049 | [2] 0.009 | [3] 0.081 | duvelisib 0.043 | gandotinib 0.055 | tozasertib 0.107 | [4] -0.036 | doramapimod -0.036 | ispinesib -0.012

MED17 (UniProt Q9NVC6)
inactive: [1] -0.02 | crizotinib -0.004 | [2] 0.028 | [3] 0.119 | duvelisib -0.067 | gandotinib 0.007 | tozasertib -0.042 | [4] 0.109 | doramapimod 0.022 | ispinesib -0.049

MED1 (UniProt Q15648)
inactive: [1] 0.011 | crizotinib 0.014 | [2] 0.043 | [3] 0.04 | duvelisib -0.044 | gandotinib -0.025 | tozasertib -0.031 | [4] -0.05 | doramapimod 0.11 | ispinesib -0.078

MFN2 (UniProt O95140)
inactive: [1] 0.028 | crizotinib -0.109 | [2] 0 | [3] 0.022 | duvelisib -0.048 | gandotinib 0.028 | tozasertib -0.013 | [4] 0.041 | doramapimod 0.039 | ispinesib -0.208

MGST1 (UniProt P10620)
UniProt P10620, sequence (P10620 whole entry, looked up): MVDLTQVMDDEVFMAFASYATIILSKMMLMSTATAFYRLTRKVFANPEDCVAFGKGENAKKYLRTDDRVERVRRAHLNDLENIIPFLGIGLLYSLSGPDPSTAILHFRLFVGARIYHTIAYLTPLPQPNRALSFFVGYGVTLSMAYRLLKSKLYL
active: [3] -0.257
inactive: [1] -0.006 | crizotinib 0.152 | [2] -0.01 | duvelisib -0.042 | gandotinib 0.044 | tozasertib -0.111 | [4] -0.123 | doramapimod -0.053 | ispinesib -0.027

LTO1 (UniProt Q8WV07)
UniProt Q8WV07, sequence (Q8WV07 whole entry, looked up): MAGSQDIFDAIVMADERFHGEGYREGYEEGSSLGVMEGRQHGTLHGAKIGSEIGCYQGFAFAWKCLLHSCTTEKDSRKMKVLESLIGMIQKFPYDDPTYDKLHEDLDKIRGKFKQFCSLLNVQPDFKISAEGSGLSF
inactive: [1] 0.011 | crizotinib 0.048 | [2] -0.083 | [3] -0.063 | duvelisib 0.078 | gandotinib -0.026 | tozasertib -0.007 | [4] -0.042 | doramapimod 0.032 | ispinesib 0.051

LEO1 (UniProt Q8WVC0)
inactive: [1] 0.092 | crizotinib 0.026 | [2] -0.202 | [3] -0.126 | duvelisib 0.008 | gandotinib -0.031 | tozasertib 0.114 | [4] -0.008 | doramapimod 0.071 | ispinesib 0.052
